Tgondii IFNg: T. gondii growth inhibition with IFN-gamma, primary screen, cell-based. Toxoplasma gondii growth in IFN-gamma-treated host cells; active compounds read low. activity change, negative = inhibition, % (concentration not given with the values). hit rate 3.8% among 69,000. AID 1259416, 2018; in the data active = activity change below about -70%, passing the limit was not always enough;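 note: host cells are HeLa cells infected with Toxoplasma gondii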
Each line names hits and unclear results; the compound was inactive in the other large screens; ! = a repeat was not active. This is one part of a sample in which hits are shown more often than they occur.

Cc1oc2cc(O)cc(O)c2c(=O)c1-c1ccccc1	none
Cc1oc(C2CCN(C(=O)Nc3ccc(Cl)cc3F)CC2)nc1C(=O)N(C)C	none
N=C1SC(c2ccccc2)C(=O)N1c1nc2ccccc2s1 (centres undefined)	Tgondii IFNg -82.1
CCCC(=O)N(Cc1ccccc1)Cc1nc(N(C)C)ncc1-c1cc(C)no1	none
Cc1ccc(-c2coc(-c3ccc(NC(=O)C4CCCCC4)cc3)n2)cc1	none
O=C(Cn1c(=O)cc(-c2nc(C3CC3)no2)c2ccccc21)NCc1ccc(Cl)cc1	none
Cc1cc(C)n(C(C)C(=O)Nc2cccc(CN3CCC(C)CC3)c2)n1 (centres undefined)	none
O=C(Nc1ccccc1)Nc1ccc(Cl)cc1SCc1ccccc1	Tgondii IFNg -77
O=C(COC(=O)c1cc(S(=O)(=O)N2CCCCCC2)cs1)c1ccccc1	none
CCCNC(=O)N(C)C[C@@H]1Oc2cc(C#C[C@@H](C)O)ccc2S(=O)(=O)N([C@H](C)CO)C[C@H]1C	none
CCc1ccc(NC(=O)Cn2ncc3c(N4CCN(c5ccccc5)CC4)ncnc32)cc1	none
c1cc(-c2cccc(-n3cccn3)c2)cc(-n2cnnc2)c1	none
c1ccc2ncc(CC3CNCCOC3)cc2c1 (centres undefined)	none
Cc1ccc2c(c1)C(CC(=O)N1CCN(C)C3(CCN(C)CC3)C1)C(=O)N2 (centres undefined)	none
COc1ccccc1NC(=O)c1c(O)c2cccnc2n(-c2cccc(F)c2)c1=O	none
O=C(NCCc1csc(-c2ccc(Cl)cc2)n1)c1ccco1	Tgondii IFNg -81
Cc1oc(-c2ccc(C(=O)NCCc3ccccc3)cc2)nc1CN1CCc2ccccc21	Tgondii IFNg -127
C[C@@H]1CN([C@@H](C)CO)C(=O)c2cc(NS(=O)(=O)c3ccc(Cl)cc3)ccc2O[C@@H](C)CCCCO[C@H]1CN(C)Cc1ccncc1	none
Cc1cccc(CNc2nc(-c3nnc(-c4ccccc4)o3)nc3ccccc23)c1	Tgondii IFNg -85
CC(C)NC(=O)C1CCC2(CCN(c3nncs3)CC2)CO1 (centres undefined)	none
O=C(c1cc2ccccc2[nH]1)N1CCC(c2[nH]ncc2Cc2ccccc2)CC1	none
Cc1cc(C)nc(SCc2n[nH]c(=S)o2)n1	none
C[C@@H]1O[C@@]2(CS1)CN1CCC2CC1 (racemic)	none
COc1ccc(Cl)cc1C(=O)Nc1ccc(-c2nc(Cn3cc(C)cn3)c(C)o2)cc1	none
CO[C@@]12[C@@H]3NC3CN1C1=C(C(=O)C(N)=C(C)C1=O)[C@@H]2COC(N)=O (some centres undefined)	Tgondii IFNg -80
S=C(Nc1ccc(-c2csnn2)cc1)Nc1ccccc1Cl	none
CCc1nnc(NS(=O)(=O)c2ccc(NC(=S)NC(=O)c3ccco3)cc2)s1	none
O=C1OC(CN2CCOCC2)CN1/N=C/c1ccc([N+](=O)[O-])o1 (centres undefined)	none
COc1ccc(-c2cc3c(C)nc(N)nc3n(C3CCC(OCCO)CC3)c2=O)cn1 (centres undefined)	Tgondii IFNg -83
CCOC(=O)COc1ccc(Cl)cc1C(=O)OC	none
CCn1cc2c(n1)C(COC)CN(CC1CCOCC1)C2 (centres undefined)	none
C[C@H](CO)N1C[C@H](C)[C@H](CN(C)C(=O)[C@@H](Cc2ccccc2)N(C)C)OCc2ccccc2-c2c(n(C)c3ccccc23)C1=O	Tgondii IFNg -72
COc1ccc(N2C(=O)CC(N3CCN(c4nc5ccccc5s4)CC3)C2=O)cc1 (centres undefined)	none
C[C@H]1CN([C@@H](C)CO)C(=O)Cc2cc(NC(=O)C3CCCCC3)ccc2O[C@H]1CN(C)Cc1ccc(Cl)c(Cl)c1	none
CCCCOc1ccc(C(=O)NCCc2csc(-c3ccc(F)cc3)n2)cc1	none
CC(C)CN1C2COCC1CN(S(=O)(=O)c1cn(C)cn1)C2	none
COc1cccc(CN(C)C(=O)CCc2nnc(C3(c4ccc(Cl)cc4)CCC3)o2)c1	none
CCCCN(C)C(=O)c1nc(-c2cccc(F)c2)n2c1CCCCC2	none
CN(Cc1nc(-c2ccccc2)no1)C(=O)c1ccc(C#CC(C)(C)O)o1	none
Cc1ccc(C2c3[nH]c4ccccc4c3CCN2C(=O)c2cccc(Cl)c2)cc1 (centres undefined)	Tgondii IFNg -89.2
FC(F)(F)c1cc(-c2nnc(N3CCCC3)o2)cc(C(F)(F)F)c1	none
CC(C)ON([C@@H](C(=O)NO)C(C)C)S(=O)(=O)c1ccc(-c2ccccc2)cc1	Tgondii IFNg -75
Cc1nc2ccccn2c1CC(=O)N1CCCC(c2ccc(Cc3cccc(F)c3)cn2)C1 (centres undefined)	none
CNC(=O)[C@H]1C[C@@H]2CN(Cc3nccs3)C[C@@H]2N1C(C)=O	none
Cc1nc(C)c(CC(=O)N(C)C2Cc3ccccc3C2)c(=O)[nH]1	none
COc1ccccc1CC(=O)N1CCCC1c1cc2nc(C)cc(C(F)(F)F)n2n1 (centres undefined)	none
CCC(C)Nc1nc2nc3ccc(C)cn3c(=O)c2cc1C(=O)NCc1ccco1 (centres undefined)	none
N#Cc1cccc(NC2COC3(CCN(C(=O)c4ccoc4)C3)C2)n1 (centres undefined)	none
Cc1ccc(-c2ccc(OCC(=O)NCC3CCCO3)cc2)cc1 (centres undefined)	none
CCCc1cc(C(=O)N2CCCC(c3cc4ccccc4cn3)C2)n(C)n1 (centres undefined)	none
O=C(Nc1cccc(Cl)c1)N1CCN(CCO)CC1	none
O=C1OCCN1CCNC1CCC2(CCNCC2)CC1	none
Cc1oc(-c2ccc(C(=O)NCc3ccccc3Cl)cc2)nc1CN1CCc2ccccc21	none
O=C(NC1CCOCC1)c1ccc(-c2cc(-c3cn[nH]c3-c3ccccn3)ccn2)cc1	none
Cc1ccc2c(c1)NC1(CCN(S(=O)(=O)c3ccc(C)c(C)c3)CC1)c1cccn1-2	none
CC1(C)Cc2c(sc3ncnc(N)c23)CO1	none
COc1ccccc1CN1C[C@@H](C(=O)O)C[C@@H](C(=O)NCc2cccnc2)C1	none
COc1ccc(C2(C(=O)N3CCCC(N(C)C)CC3)CCCC2)cc1 (centres undefined)	none
Cc1ccc(C2c3[nH]c4ccccc4c3CCN2C(=O)CCC2CCCC2)cc1 (centres undefined)	none
CN1CCC2(CCC1=O)CCN(c1nccc(N3CCC(O)CC3)n1)CC2	none
CCN1C[C@]23CN(C(=O)c4cnccn4)C[C@@H](C[C@H]2S1(=O)=O)O3	none
O=C(c1ccn[nH]1)N1CC[C@H]2CN(Cc3ccc(Cl)cc3)S(=O)(=O)[C@@H]2CC1	Tgondii IFNg -73.2
Cc1ccc(NC(=O)c2c(O)c3cccnc3n(-c3ccc(F)cc3)c2=O)cc1F	none
Cc1ccc(NC(=O)C(=O)N(C)C(C)Cc2ccccn2)c(C)c1 (centres undefined)	none
CCC(=O)OCC(=O)[C@@]1(OC(=O)CC)[C@@H](C)C[C@H]2[C@@H]3CCC4=CC(=O)C=C[C@]4(C)[C@@]3(F)[C@@H](O)C[C@@]21C	none
CCOC(=O)c1cc(C)nc2c1c(=O)n(Cc1nc(-c3ccc(OC(C)C)cc3)oc1C)c(=O)n2C	Tgondii IFNg -81
COc1ccc(-c2noc(-c3c(O)c4ccccc4n(C)c3=O)n2)cc1OC	none
CCCc1nc(C(=O)N(C)Cc2nc(-c3cccc(C)c3)no2)cs1	none
CN1CC(=O)N(c2ccsc2)CC12CCN(CC(=O)O)C2 (centres undefined)	none
Cc1nc(-c2ccc(Cl)cc2)sc1CCNC(=O)C1CCCC1	none
CCc1ccc(Nc2nc(C(=O)NCc3ccco3)nc3ccccc23)cc1	none
Cc1ccc2[nH]c(CCCNS(=O)(=O)NCc3ccccc3)nc2c1C	none
CC(=O)C1C(=O)[C@@H]2[C@H]3c4c[nH]c5cccc(c45)C[C@H]3C(C)(C)N2C1=O (some centres undefined)	Tgondii IFNg -81!
Cc1nnc2n1CC(c1cccc(C(=O)Nc3ncc(Cc4ccccc4F)s3)c1)CC2 (centres undefined)	none
Cc1ccc(S(=O)(=O)Nc2ccc3c(c2)C(=O)N([C@@H](C)CO)C[C@H](C)[C@H](CN(C)Cc2ccc(C(F)(F)F)cc2)O3)cc1	none
O=C1C(Cc2ccccc2)N=C2c3ccccc3N=C(SCc3ccc(Cl)cc3)N12 (centres undefined)	none
COc1ccc(-c2nc(NCCN3CCC(C)CC3)c3ccccc3n2)cc1	none
CC(=O)Nc1ccc(NC(=O)Cn2c(=O)ccc3cc(S(=O)(=O)N4CCC(C)CC4)ccc32)cc1	none
COc1cccc(CNC(=O)Cn2ncc3c(N4CCCCCC4)ncnc32)c1	none
CC(=O)Nc1ccccc1	none

Source: PubChem
